This is an account of results in PubChem BioAssay (NCI).

Structures are written as SMILES. About 79,000 compounds went through this panel and 15% of them were active in at least one assay; those are over-represented in the sample as a whole. A number with no mark means an inactive call. Active and inactive are the calls of the source. No stated cut-off is given here; in the data, active means growth inhibition above about 70%; inactive means the rest.

The nature of assay [1]: NCI Yeast Anticancer Drug Screen. Data for the rad50 strain (AID 155).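 Further: 0% = growth of vehicle-only cultures of the same strain.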 The following applies: S. cerevisiae rad50 strain growth inhibition, hits give high values. In outline:
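Yeast carrying a defined DNA repair defect were exposed to test compounds, and growth was compared with vehicle-treated controls to give percent inhibition.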

Assay [2] can be described thus: NCI Yeast Anticancer Drug Screen. Data for the mec2-1 strain (AID 157). To be noted: S. cerevisiae mec2-1 strain, hits give high values. The gist of the method: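 mec2-1 yeast strain, carrying an alteration in DNA damage repair or cell cycle control, was exposed to compounds; growth inhibition was measured relative to vehicle-treated controls.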
A short description of assay [3]: NCI Yeast Anticancer Drug Screen. Data for the sgs1 mgt1 strain (AID 161).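 Further: 0% = growth of cultures given vehicle only.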 The following applies: S. cerevisiae sgs1 mgt1 strain, hits give high values. The gist of the method: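 This yeast growth screen uses a strain with defined DNA-repair lesions; compound-treated growth is compared with vehicle-treated growth.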
Assay [4] is described as follows: NCI Yeast Anticancer Drug Screen. Data for the cln2 rad14 strain (AID 165).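 Further: 0% = growth equal to vehicle treated cultures.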 To be noted: S. cerevisiae cln2 rad14 strain, hits give high values. The gist of the method:
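Yeast carrying cln2 and rad14 alterations (cell cycle control and DNA damage repair) were exposed to compounds. Growth inhibition was measured against vehicle-treated controls.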

Assay [5] in a line: NCI Yeast Anticancer Drug Screen. Data for the bub3 strain (AID 167). To be noted: S. cerevisiae bub3 mutant strain, hits give high values. In outline:
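Compounds were applied to a genetically altered yeast strain carrying a cell-cycle control defect. Growth inhibition was scored against vehicle-treated controls.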

The nature of assay [6]: NCI Yeast Anticancer Drug Screen. Data for the mlh1 rad18 strain (AID 175). The following applies: S. cerevisiae mlh1 rad18 strain growth inhibition, hits give high values. In outline: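 Growth inhibition of the yeast strain was measured after compound exposure and expressed relative to vehicle-treated controls. The strain carries defined defects in DNA damage repair.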
Where [7] appears, read: at 5.0 µM (retest, dose inferred, filed as 0.5).
Where [8] appears, read: at 50.0 µM (retest, dose inferred, filed as 5.0).

As to `C=C(CO)C(=O)OC1CC(=C)C2CC(O)C(C)C2C2OC(=O)C(=C)C12` (configuration not stated), the growth inhibition is 20% in assay [1] (setting [7]); 97% (active) in assay [1] (setting [8]); 86.7% (active) in assay [1] (at 50.0 µM); 15% in assay [2] (setting [7]); 98% (active) in assay [2] (setting [8]); 52.5% in assay [2] (at 50.0 µM). For the same molecule, the growth inhibition in assay [3] (setting [7]) was 10%; in assay [3] (setting [8]), 97% (active); in assay [3] (at 50.0 µM), 92.5% (active); in assay [4] (setting [7]), 13%; in assay [4] (setting [8]), 89% (active); in assay [4] (at 50.0 µM), 32.4%. The growth inhibition in assay [5] (setting [7]) was 9%; in assay [5] (setting [8]), 97% (active); in assay [5] (at 50.0 µM) it was 79.4% (active); in assay [6] (setting [7]), 26%; in assay [6] (setting [8]), 98% (active); in assay [6] (at 50.0 µM) it was 87.7% (active).

Take `Cc1cc(N/N=C/c2ccccn2)nc2ccccc12`: the growth inhibition was 20% in assay [1] (setting [7]); 94% (active) in assay [1] (setting [8]); 88.7% (active) in assay [1] (at 50.0 µM); 7% in assay [2] (setting [7]); 95% (active) in assay [2] (setting [8]); 92.3% (active) in assay [2] (at 50.0 µM). Besides, the growth inhibition in assay [3] (setting [7]) is 21%; in assay [3] (setting [8]), 95% (active); in assay [3] (at 50.0 µM), 89.8% (active); in assay [4] (setting [7]), 22%; in assay [4] (setting [8]) it was 93% (active); in assay [4] (at 50.0 µM), 83.9% (active). For the same molecule, the growth inhibition was 8% in assay [5] (setting [7]); 98% (active) in assay [5] (setting [8]); 85.7% (active) in assay [5] (at 50.0 µM); 11% in assay [6] (setting [7]); 95% (active) in assay [6] (setting [8]); 90% (active) in assay [6] (at 50.0 µM).

On to `COc1c(/C=C/C=O)cc2c(c1OC)OCO2`, for which the growth inhibition in assay [1] (setting [7]) was 26%; in assay [1] (setting [8]), 73% (active); in assay [1] (at 50.0 µM) it was -1.75%; in assay [2] (setting [7]) it was 17%; in assay [2] (setting [8]), 40%; in assay [2] (at 50.0 µM) it was -6.3%. For the same molecule, the growth inhibition in assay [3] (setting [7]) was 31%; in assay [3] (setting [8]), 57%; in assay [3] (at 50.0 µM), 19.1%; in assay [4] (setting [7]), 27%; in assay [4] (setting [8]), 50%; in assay [4] (at 50.0 µM), 20.4%. Further, the growth inhibition in assay [5] (setting [7]) was 21%; in assay [5] (setting [8]) it was 54%; in assay [5] (at 50.0 µM), 13.5%; in assay [6] (setting [7]), 25%; in assay [6] (setting [8]), 61%; in assay [6] (at 50.0 µM), -11.8%.

Turning to `CC(=O)Nc1ccc(C(=O)CCl)cc1`, the growth inhibition in assay [1] (setting [7]) is 98% (active); in assay [1] (setting [8]) it was 98% (active); in assay [1] (at 50.0 µM) it was 76.3% (active); in assay [2] (setting [7]), 96% (active); in assay [2] (setting [8]), 99% (active); in assay [2] (at 50.0 µM), 51.7%. Also, the growth inhibition in assay [3] (setting [7]) is 98% (active); in assay [3] (setting [8]), 99% (active); in assay [3] (at 50.0 µM), 99% (active); in assay [4] (setting [7]), 87% (active); in assay [4] (setting [8]) it was 93% (active); in assay [4] (at 50.0 µM), 51.6%. For the same molecule, the growth inhibition in assay [5] (setting [7]) is 99% (active); in assay [5] (setting [8]), 99% (active); in assay [5] (at 50.0 µM) it was 7.6%; in assay [6] (setting [7]), 98% (active); in assay [6] (setting [8]) it was 99% (active); in assay [6] (at 50.0 µM) it was 94.7% (active).

With `CCCCCC[C@@H](O)C/C=C\CCCCCCCC(=O)OCCOC`, the growth inhibition was -4% in assay [1] (setting [7]); 2% in assay [1] (setting [8]); 24.9% in assay [1] (at 50.0 µM); -3% in assay [2] (setting [7]); 26% in assay [2] (setting [8]); 5.4% in assay [2] (at 50.0 µM). Besides, the growth inhibition was -6% in assay [3] (setting [7]); 24% in assay [3] (setting [8]); 4.2% in assay [3] (at 50.0 µM); 2% in assay [4] (setting [7]); -4% in assay [4] (setting [8]); 77.2% (active) in assay [4] (at 50.0 µM). Further, the growth inhibition was -5% in assay [5] (setting [7]); 86% (active) in assay [5] (setting [8]); 12.6% in assay [5] (at 50.0 µM); 0% in assay [6] (setting [7]); 13% in assay [6] (setting [8]); 34.1% in assay [6] (at 50.0 µM).

In the case of `CC/C(=C(/CC)c1ccc(O)cc1)c1ccc(O)cc1`, the growth inhibition is 16% in assay [1] (setting [7]); 99% (active) in assay [1] (setting [8]); 99% (active) in assay [1] (at 50.0 µM); 6% in assay [2] (setting [7]); 99% (active) in assay [2] (setting [8]); 98.8% (active) in assay [2] (at 50.0 µM). Besides, the growth inhibition in assay [3] (setting [7]) was 5%; in assay [3] (setting [8]) it was 100% (active); in assay [3] (at 50.0 µM) it was 99.1% (active); in assay [4] (setting [7]), 39%; in assay [4] (setting [8]) it was 99% (active); in assay [4] (at 50.0 µM) it was 98% (active). The growth inhibition is 22% in assay [5] (setting [7]); 63% in assay [5] (setting [8]); 99.5% (active) in assay [5] (at 50.0 µM); 13% in assay [6] (setting [7]); 97% (active) in assay [6] (setting [8]); 99.2% (active) in assay [6] (at 50.0 µM).

Turning to `O=C1C=CC(=O)N1c1cccc2c1CCCC2`, the growth inhibition is 99% (active) in assay [1] (setting [7]); 99% (active) in assay [1] (setting [8]); 91.9% (active) in assay [1] (at 50.0 µM); 100% (active) in assay [2] (setting [7]); 100% (active) in assay [2] (setting [8]); 93.8% (active) in assay [2] (at 50.0 µM). The growth inhibition in assay [3] (setting [7]) is 100% (active); in assay [3] (setting [8]), 99% (active); in assay [3] (at 50.0 µM), 94.7% (active); in assay [4] (setting [7]), 99% (active); in assay [4] (setting [8]) it was 99% (active); in assay [4] (at 50.0 µM), 93.5% (active). Moreover, the growth inhibition in assay [5] (setting [7]) is 100% (active); in assay [5] (setting [8]), 99% (active); in assay [5] (at 50.0 µM), 93.6% (active); in assay [6] (setting [7]), 99% (active); in assay [6] (setting [8]) it was 99% (active); in assay [6] (at 50.0 µM) it was 93.1% (active).

For `O=[N+]([O-])c1cc(-c2ccccc2)c(O)c([N+](=O)[O-])c1`, the growth inhibition in assay [1] (setting [7]) was 31%; in assay [1] (setting [8]) it was 78% (active); in assay [1] (at 50.0 µM), 93.8% (active); in assay [2] (setting [7]) it was 22%; in assay [2] (setting [8]), 60%; in assay [2] (at 50.0 µM) it was 88.8% (active). The growth inhibition in assay [3] (setting [7]) was 27%; in assay [3] (setting [8]) it was 71% (active); in assay [3] (at 50.0 µM) it was 85.8% (active); in assay [4] (setting [7]), 27%; in assay [4] (setting [8]), 51%; in assay [4] (at 50.0 µM), 74.8% (active). In addition, the growth inhibition in assay [5] (setting [7]) was 17%; in assay [5] (setting [8]), 55%; in assay [5] (at 50.0 µM), 89.4% (active); in assay [6] (setting [7]), 31%; in assay [6] (setting [8]) it was 67%; in assay [6] (at 50.0 µM), 92.8% (active).

Regarding `CCCCCCCCCCCCCCCCCC1=NCCCN1CCO`, the growth inhibition was 7% in assay [1] (setting [7]); 6% in assay [1] (setting [8]); 96.8% (active) in assay [1] (at 50.0 µM); 5% in assay [2] (setting [7]); 5% in assay [2] (setting [8]); 87.5% (active) in assay [2] (at 50.0 µM). The growth inhibition in assay [3] (setting [7]) was 14%; in assay [3] (setting [8]), 8%; in assay [3] (at 50.0 µM) it was 40%; in assay [4] (setting [7]), 9%; in assay [4] (setting [8]) it was 5%; in assay [4] (at 50.0 µM) it was -41.6%. The growth inhibition in assay [5] (setting [7]) was 4%; in assay [5] (setting [8]) it was 7%; in assay [5] (at 50.0 µM), 61.1%; in assay [6] (setting [7]) it was 23%; in assay [6] (setting [8]), 7%; in assay [6] (at 50.0 µM), 83% (active).
